Data on eight compounds can be found in PubChem BioAssay.

Assay [1] in a line: HepG2 liver cancer cell viability effects, profiling panel, resazurin fluorescence, 24 h, PK04 Diversity Set (AID 1172). Particulars: higher = more signal. In general terms: Alamar Blue is a resazurin reagent that responds to reducing activity.
The nature of assay [2]: basal S. cerevisiae growth modulation, no modifier, primary screen, OD600, strain BY4716, 24 h, basal condition (AID 1173). Particulars: OD600, 24 h, higher = more signal, called active from +8 up or from −8 down.
Assay [3] can be described thus: MM1S myeloma cell viability, profiling panel, resazurin fluorescence, basal, 24 h, PK04 Diversity Set (AID 1174).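 Further: MM1S multiple myeloma cell line.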 Particulars: higher = more signal, called active from +8 up or from −8 down.
The target of assay [4] is Dihydroorotate dehydrogenase (quinone), mitochondrial (Plasmodium falciparum (isolate 3D7)) (UniProt Q08210). Nature of the assay: PfDHODH enzyme inhibitors, primary screen, biochemical, C-terminal His tag, absorbance 600 nm (AID 1175).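 Further: recombinant parasite enzyme with a five histidine tag at its C terminus.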 Particulars: DCIP absorbance 600 nm, higher = more signal, called active from +8 up or from −8 down.
Sequence of Dihydroorotate dehydrogenase (quinone), mitochondrial (Plasmodium falciparum (isolate 3D7)) (Q08210 whole entry, looked up): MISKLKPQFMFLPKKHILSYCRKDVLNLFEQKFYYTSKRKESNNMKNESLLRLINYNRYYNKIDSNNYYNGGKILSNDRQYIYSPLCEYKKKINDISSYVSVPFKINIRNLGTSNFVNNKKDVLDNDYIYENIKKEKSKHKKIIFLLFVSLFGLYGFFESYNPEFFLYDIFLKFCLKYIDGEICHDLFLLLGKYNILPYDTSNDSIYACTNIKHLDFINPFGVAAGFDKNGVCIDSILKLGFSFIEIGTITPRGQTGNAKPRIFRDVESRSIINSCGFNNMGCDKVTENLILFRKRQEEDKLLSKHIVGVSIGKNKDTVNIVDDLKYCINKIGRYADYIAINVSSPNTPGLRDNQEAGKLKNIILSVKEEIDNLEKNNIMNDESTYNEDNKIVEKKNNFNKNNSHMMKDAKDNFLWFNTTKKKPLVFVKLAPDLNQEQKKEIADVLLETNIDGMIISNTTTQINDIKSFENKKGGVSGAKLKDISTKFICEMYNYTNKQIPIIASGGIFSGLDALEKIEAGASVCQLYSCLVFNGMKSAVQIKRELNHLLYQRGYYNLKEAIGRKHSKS
The nature of assay [5]: P. aeruginosa biofilm formation inhibitors, primary screen, strain PAO1, LB-PBS medium, absorbance 600 nm (AID 1176). Particulars: P. aeruginosa PAO1 growth/biofilm, A600, 12 h; higher = more signal.
A short description of assay [6]: S. cerevisiae RM11-1a growth modifiers, primary screen, strain RM11-1a, OD600, basal, 24 h (AID 1177).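 Further: cultures grown under basal conditions with no added stressor.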 The following applies: OD600, 24 h, higher = more signal, called active from +8 up or from −8 down.
Assay [7] can be described thus: E. coli acrAB mutant growth effects, primary screen, E. coli filamentation inducers, strain DRC39, OD650, 24 h (AID 1178).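 Further: growth measured as culture turbidity by optical density at 650 nm.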 The following applies: higher = more signal, called active from +8 up or from −8 down.
Assay [8] in a line: E. coli acrAB mutant growth effects, primary screen, E. coli filamentation inducers, strain DRC39, OD650, 48 h (AID 1179).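 Further: screen aims at cell division blockers that make cells filament.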 Particulars: E. coli DRC39 delta-acrAB growth, higher = more signal, called active from +8 up or from −8 down.
Assay [9] in a line: RPMI8226 myeloma cell viability, profiling panel, resazurin fluorescence, basal, 24 h, PK04 Diversity Set (AID 1180).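 Further: RPMI8826 multiple myeloma cell line at 5000 cells per well.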 Particulars: higher = more signal.
Assay [10] has as its target E3 ubiquitin-protein ligase XIAP (Homo sapiens) (UniProt P98170). Nature of the assay: XIAP binders, primary screen, biophysical, small-molecule microarray, fluorescence 635 nm (AID 1181).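 Further: score merges 667 nm emission and signal to noise over triplicate slides.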 Particulars: small-molecule microarray binding, higher = more signal.
Assay [11] concerns XIP peptide (Xip251-270) binding. Nature of the assay: small-molecule binders of XIP peptide, primary screen, biochemical, small-molecule microarray, fluorescence 635/667 nm, 0.1 µg/mL protein (AID 1182). Particulars: fluorescent protein binding, 635 nm, higher = more signal, called active from +8 up or from −8 down.
A further assay relates to XIP peptide (Xip251-270). Nature of the assay: small-molecule binders of XIP peptide, primary screen, biochemical, small-molecule microarray, fluorescence 635/667 nm, 0.5 µg/mL protein (AID 1183). The following applies: small-molecule microarray binding, fluorescence 635 nm; higher = more signal.
A short description of assay [12]: Plasmodium falciparum growth inhibition, primary screen, strain 3D7, DAPI fluorescence, 100 nL (AID 1184).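 Further: parasites grown inside human red blood cells in medium with human serum.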 Particulars: P. falciparum 3D7 growth, 3 d, higher = more signal.
Assay [13] has as its target Homeobox protein Hox-A13 (Mus musculus) (UniProt Q62424). Nature of the assay: inhibitors of HoxA13-DNA binding, primary screen, biochemical, fluorescence polarization, labeled oligonucleotide (AID 1185). The following applies: 15 min, higher = more signal, called active from +8 up or from −8 down.
Assay [14] in a line: inhibitors of hydroxyurea-induced Chk1 phosphorylation, primary screen, imaging, HeLa, phospho-Chk1 antibody, percent positive cells (AID 1186). Particulars: hydroxyurea-induced phospho-Chk1 immunofluorescence imaging, higher = more signal.
A short description of assay [15]: inhibitors of hydroxyurea-induced Chk1 phosphorylation, primary screen, imaging, HeLa, phospho-Chk1 nuclear intensity (AID 1187). Particulars: hydroxyurea-induced phospho-Chk1 immunofluorescence imaging, higher = more signal.

The structures appear in SMILES notation. Calls of active or inactive are those of the source. Unless noted, how the calls were made is not given here.

Sequence of E3 ubiquitin-protein ligase XIAP (Homo sapiens) (P98170 whole entry, looked up): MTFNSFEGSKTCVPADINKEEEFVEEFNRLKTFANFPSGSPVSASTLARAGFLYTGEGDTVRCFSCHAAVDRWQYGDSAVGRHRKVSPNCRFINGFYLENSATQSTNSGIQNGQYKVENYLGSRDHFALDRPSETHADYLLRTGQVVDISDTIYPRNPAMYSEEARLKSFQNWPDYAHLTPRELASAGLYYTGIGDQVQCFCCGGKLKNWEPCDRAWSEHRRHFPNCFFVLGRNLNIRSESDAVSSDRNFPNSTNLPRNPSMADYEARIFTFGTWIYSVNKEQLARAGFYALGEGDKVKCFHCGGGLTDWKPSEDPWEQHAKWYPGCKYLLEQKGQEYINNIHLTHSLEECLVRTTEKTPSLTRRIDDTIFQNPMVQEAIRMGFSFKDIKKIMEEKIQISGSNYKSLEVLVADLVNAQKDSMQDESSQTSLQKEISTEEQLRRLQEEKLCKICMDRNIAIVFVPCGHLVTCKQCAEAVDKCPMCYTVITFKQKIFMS
Sequence of Homeobox protein Hox-A13 (Mus musculus) (Q62424 whole entry, looked up): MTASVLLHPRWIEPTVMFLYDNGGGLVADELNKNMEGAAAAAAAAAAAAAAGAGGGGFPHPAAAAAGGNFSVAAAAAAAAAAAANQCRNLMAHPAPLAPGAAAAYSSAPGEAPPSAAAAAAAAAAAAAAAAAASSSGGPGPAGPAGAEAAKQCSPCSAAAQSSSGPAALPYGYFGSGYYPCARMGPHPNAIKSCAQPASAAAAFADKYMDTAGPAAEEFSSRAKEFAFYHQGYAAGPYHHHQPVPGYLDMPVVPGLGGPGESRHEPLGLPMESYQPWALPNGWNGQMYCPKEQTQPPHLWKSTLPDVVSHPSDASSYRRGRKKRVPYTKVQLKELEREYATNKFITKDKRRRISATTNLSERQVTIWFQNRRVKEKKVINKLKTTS

In the case of `CCOC(=O)C1=CC[C@@H](c2ccccc2Cl)N(S(=O)(=O)c2ccc(C)cc2)[C@H]1c1cccc(OC)c1`, the z-score was -0.18 in assay [1]; 1.46 (inactive) in [2]; -0.703 (inactive) in assay [3]; 0.34 (inactive) in assay [5]; 0.822 (inactive) in assay [6]; -0.484 (inactive) in [7]. Further, the z-score in assay [8] is -0.679 (inactive); in assay [9], -1.53; in assay [12] it was -0.794; in assay [13], -1.18 (inactive); in [14], 0.0932 (inactive); in [15], -0.553 (inactive). Further, the composite z-score in assay [4] was 0.0463 (inactive); in assay [10] it was -0.114; in assay [11], 0.211 (inactive); in the assay with XIP peptide (Xip251-270), 0.246.
As to `CCOC(=O)C[C@H]1[C@H](OC(=O)c2cc3ccccc3oc2=O)[C@@H](NC(=O)C2CCCCC2)c2cc(OCCCO)ccc2N1C(=O)Cc1ccc(OC)cc1`, the z-score is -0.715 in assay [1]; 0.0323 (inactive) in assay [2]; -0.176 (inactive) in [3]; -0.234 (inactive) in [5]; -0.0196 (inactive) in assay [6]; -0.825 (inactive) in assay [7]. Further, the z-score in assay [8] was -1.1 (inactive); in [9], -0.986; in assay [12] it was -0.565; in [13], -4.22 (inactive); in [14], 0.521 (inactive); in assay [15] it was -0.306 (inactive). The composite z-score in assay [4] was 0.427 (inactive); in [10] it was 0.214; in assay [11], 0.0512 (inactive); in the assay on XIP peptide (Xip251-270) it was 0.0439.
For the compound `Cc1ccc(S(=O)(=O)N2[C@@H](c3ccccc3)C(C(=O)O)=CC[C@H]2c2ccc(C#N)cc2)cc1`, the z-score was -0.847 in assay [1]; -0.647 (inactive) in assay [2]; -1.35 (inactive) in assay [3]; 0.0794 (inactive) in assay [5]; 0.11 (inactive) in assay [6]; -0.674 (inactive) in [7]. The z-score in [8] is -0.841 (inactive); in [9], -1.28; in [12], -1.26; in assay [13] it was -6.06 (inactive); in assay [14] it was 0.0247 (inactive); in assay [15], -0.206 (inactive). For the same compound, the composite z-score in assay [4] is 0.0114 (inactive); in assay [10], 0.15; in assay [11], 0.556 (inactive); with XIP peptide (Xip251-270), 0.848.
For `COc1ccc([Si](C)(C)[C@H]2[C@H](CCO)O[C@@]3(C(=O)N(Cc4ccc(N5CCOC5=O)cc4)c4ccccc43)[C@@H]2C)cc1`, the z-score in assay [1] is -0.667; in [2], 2.47 (inactive); in [3] it was -2.66 (inactive); in assay [5], 2.02 (inactive); in assay [6], 5.44 (inactive); in assay [7], 1.32 (inactive). Moreover, the z-score in assay [8] was 0.714 (inactive); in assay [9] it was -2.06; in [12] it was -2.76; in assay [13], -2.76 (inactive); in assay [14], -0.73 (inactive); in [15], -0.713 (inactive). Further, the composite z-score in assay [4] is 1.02 (inactive); in assay [10], -0.0206; in assay [11], 0.782 (inactive); with XIP peptide (Xip251-270), 0.666.
In the case of `C[N+](C)(C)CCCC[C@@H]1NC(=O)[C@H]2C[C@@H](C(=O)NCCCCCNC(=O)CS)[C@@H](c3ccc(O)cc3)N2C1=O`, the z-score was -0.532 in assay [1]; -0.905 (inactive) in assay [2]; 0.469 (inactive) in assay [3]; 0.82 (inactive) in assay [5]; -2.28 (inactive) in [6]; 0.902 (inactive) in assay [7]. Moreover, the z-score is 1.33 (inactive) in [8]; -0.178 in [9]; -0.0941 in [12]; -0.677 (inactive) in [13]; 0.0225 (inactive) in [14]; 0.579 (inactive) in assay [15]. Further, the composite z-score in [4] is -1.3 (inactive); in [10], -0.216; in assay [11] it was 0.949 (inactive); with XIP peptide (Xip251-270), 0.696.
On to `C=CCC(OC(C)=O)[C@@H]1[C@@H](N(Cc2ccc(-c3cccc(C(F)(F)F)c3)o2)C(=O)Cc2ccc(F)cc2)c2cc(OCCCO)ccc2N1C(=O)c1ccc2ccccc2c1` (stereo partly drawn), for which the z-score in [1] was 0.589; in [2], -0.382 (inactive); in assay [3], 0.81 (inactive); in [5], -0.194 (inactive); in [6], -0.423 (inactive); in assay [7], 0.227 (inactive). The z-score in [8] was 0.369 (inactive); in assay [9], 0.934; in [12] it was -0.681; in assay [13] it was -1.3 (inactive); in assay [14] it was 0.627 (inactive); in assay [15], 0.835 (inactive). Also, the composite z-score is -1.26 (inactive) in [4], -0.224 in assay [10], -0.502 (inactive) in [11] and -0.669 with XIP peptide (Xip251-270).
Regarding `COCCOC(=O)N1C(=O)[C@@]2(c3cc(C#CC4(O)CCCCCC4)ccc31)[C@H](c1ccc(OCCO)cc1)N1[C@H](c3ccccc3)[C@H](c3ccccc3)OC(=O)[C@H]1[C@@H]2C(=O)N1CCCCCCC1`, the z-score is -0.768 in assay [1]; 0.973 (inactive) in assay [2]; -0.418 (inactive) in [3]; 1.16 (inactive) in assay [5]; 2.11 (inactive) in [6]; -2.2 (inactive) in assay [7]. The z-score in [8] is -1.8 (inactive); in assay [9] it was 0.0982; in assay [12], -2.43; in [13], -13.3 (active); in [14], -0.0238 (inactive); in assay [15], 0.222 (inactive). The composite z-score in assay [4] is 0.0448 (inactive); in [10] it was -0.151; in assay [11] it was 0.662 (inactive); in the assay on XIP peptide (Xip251-270), 0.743.
Turning to `C=CC[C@]1(C(=O)NCc2ccccc2)COC(c2ccc(OCCCO)cc2)=N1`, the z-score is -0.137 in [1]; -1.92 (inactive) in assay [2]; -1.4 (inactive) in [3]; -0.0025 (inactive) in assay [5]; 0.02 (inactive) in [6]; 0.729 (inactive) in assay [7]. In addition, the z-score was -0.145 (inactive) in assay [8]; -0.874 in [9]; -0.823 in [12]; -4.86 (inactive) in assay [13]; -0.059 (inactive) in assay [14]; -0.0405 (inactive) in [15]. Further, the composite z-score in assay [4] is -0.267 (inactive); in [10], 0.001; in assay [11], -0.398 (inactive); with XIP peptide (Xip251-270) it was 0.779.
